In PubChem BioAssay AID2289 (National Center for Advancing Translational Sciences (NCATS), 2010):
The whole screen tested about 340,000 compounds, of which about 3,300 (0.97%) were called active. About 9% were inconclusive and are not listed. Calls follow the shape of the dose curve; as a rule, active = well fitted inhibition curve with a large enough effect; inconclusive = small, poorly fitted or top-dose-only effect, or effect the other way; inactive = flat fitted curve, though single readings scatter. The list shows a part of the results.

Assay: qHTS Assay for Modulators of miRNAs and/or Inhibitors of miR-21; also: nearly all actives have a fitted effect of over 55% in size
Conditions: HeLa miR-21-FLuc reporter, luciferase luminescence, 48 h; actives lower the signal
In short: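 HeLa cells stably expressing CMV-driven firefly luciferase with a downstream miR-21 binding sequence, endogenously expressing miR-21, were treated with titrations (up to about 40uM final) for 48 hours at 37 degree Celsius. Luciferase luminescence was read after lysis.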
Potency is read from the fitted curve at half-maximal effect.

Potency, active:
COc1ccccc1C(=O)COC(=O)c1ccc(N(C)C)cc1 3.29 µM
CC(=O)c1sc(Nc2nc3cc4c(cc3s2)OCO4)nc1C 1.85 µM
COc1ccc(NC(=O)CSc2nc(SC)ns2)c(OC)c1 2.07 µM
c1ccc2sc(Nc3nc4cc5c(cc4s3)OCO5)nc2c1 3.69 µM
Cc1cc(C(=O)COC(=O)c2ccco2)c(C)n1Cc1ccco1 4.65 µM
COc1cccc(C(=O)Nc2nnc(-c3ccccc3)s2)c1 0.826 µM
COc1ccc(/C=C2/CCc3ccccc3C2=O)cc1OC 18.5 µM
Cn1c(CNc2ccc(O)cc2)nc2ccccc21 16.5 µM
Cc1c(-c2ccc(Br)cc2)nc2ccccn12 1.47 µM
Fc1ccc(-c2cc(-c3nc(-c4ccccc4)no3)[nH]n2)cc1 5.85 µM
NC(=O)NC(=O)C(Nc1ccc(N2CCCCC2)cc1)c1ccccc1 (stereo unspecified) 13.1 µM
O=S(=O)(Nc1cccc(-c2ccc(N3CCCCCC3)nn2)c1)c1cccc(F)c1 9.27 µM
CC(C)CC(=O)Nc1ccc2nn(-c3ccccc3)nc2c1 0.656 µM
O=C(NCCc1ccccc1)c1cc(-c2ccco2)on1 3.29 µM
Clc1ccc(N/N=C/c2ccncc2)cc1Cl 8.26 µM
O=C(NNc1nc2ccccc2s1)Nc1ccccc1 4.65 µM
C=CCc1c(C)nc2c(-c3ccccc3)cnn2c1N1CCOCC1 1.65 µM
Nc1nnc(-c2ccc(Cl)cc2Cl)s1 8.26 µM
c1ccc2sc(-c3ccncc3)nc2c1 6.56 µM
Cc1cc(C)n(-c2nnc(NC34CC5CC(CC(C5)C3)C4)nn2)n1 5.21 µM
COc1ccc(NC(=O)CSc2nc(SC)ns2)cc1 6.56 µM
CCOC(=O)c1oc2ccc(/C=N/O)c(Cl)c2c1C 8.26 µM
Cc1ccc(OCCn2cnc3c(N)ncnc32)cc1 16.5 µM
Cc1cc(N2CCN(C)CC2)nc2ccc(NC(=O)Nc3ccccc3Cl)cc12 0.585 µM
O=C(Nc1ccc(N2CCCC2)cc1)c1cccc(Cl)c1 0.329 µM
Cc1cc(/C(N)=N/OC(=O)c2ccc(Cl)cc2)no1 1.47 µM
O=C(O)c1cccc(NC(=S)N/N=C/c2ccccc2OCc2ccc(Br)cc2)c1 11.7 µM
N/C(=N\OC(=O)Cc1ccc(Cl)cc1)c1ccccn1 13.1 µM
COc1ccc(NC(=S)c2ccc(N(C)C)cc2)cc1 1.17 µM
CC1CCCN(C(=O)c2cc3c(=O)n4ccccc4nc3s2)C1 (stereo unspecified) 14.7 µM
O=C(Nc1cccc(Cl)c1)OCc1ccccn1 6.56 µM
COc1ccc(NC(=S)Nc2ccccn2)cc1 2.93 µM
COc1ccc(NC(=S)N/C(=N/CS(=O)(=O)c2ccccc2)c2ccccc2)cc1 5.21 µM
Nc1nc2ccc(NC(=O)c3ccco3)cc2s1 7.36 µM
Cc1ccc(-c2nc3c4ccccc4[nH]c(=O)n3n2)cc1 1.65 µM
COc1ccc(NC(=S)N2CCc3ccccc32)cc1OC 16.5 µM
CCC(=O)NC(=S)Nc1ccc(-c2nc3ccccc3s2)cc1 0.293 µM
COc1ccc(-c2nc3ccc(NS(C)(=O)=O)cc3o2)cc1 1.17 µM
O=C(Nc1ccc([N+](=O)[O-])cc1)c1ccccc1F 4.14 µM
COc1ccc(/C=C2\Cc3ccccc3C2=O)cc1OC 14.7 µM
Cc1cc(OCc2cn3cccnc3n2)ccc1Cl 7.36 µM
CSc1nc2ccc(NC(=O)c3ccco3)cc2s1 1.47 µM
O=C(Nc1ccc(F)cc1)c1nsc(Cl)c1Cl 1.65 µM
COc1nc(Nc2cccc(C(F)(F)F)c2)nc(OC)n1 14.7 µM
S=C(N/N=C/c1ccc(Cl)cc1)N1CCOCC1 9.27 µM
C/C(=N\Nc1nncc2ccccc12)c1ccc(OCC(=O)N(C)C)cc1 4.65 µM
Cc1nc(-c2ccccc2)sc1-c1nnc(C2CC2)o1 4.65 µM
COCC(=O)Nc1ccc(OCc2ccccc2)cc1 11.7 µM
CCCc1cc(C(=O)Nc2cc(Cl)ccc2O)no1 2.07 µM
COc1ccccc1N1CCN(C(=S)NC(=O)/C=C/c2ccccc2)CC1 9.27 µM
CCCC(=O)Nc1cc2nn(-c3ccccc3)nc2cc1C 0.369 µM
CC(=O)c1ccc2c(c1)Cc1cc(C(C)=O)ccc1-2 1.85 µM
COc1cc(OC)c(NC(=O)CCCn2nc(C)c3sc4ccccc4c3c2=O)cc1Cl 11.7 µM
CC1CCN(C(=O)c2cc3c(=O)n4ccccc4nc3s2)CC1 14.7 µM
CCn1nc(C)c(/C=N/NC(=O)Cc2ccc(Cl)cc2)c1C 11.7 µM
CCCCCCSc1nc(N)c2c3c(sc2n1)CCCC3C (stereo unspecified) 14.7 µM
Cn1c(C(=O)N2CCc3ccccc3C2)cc2oc3ccccc3c21 10.4 µM
COc1ccc(C2=NN(C(=O)c3ccccc3C(=O)O)C(c3ccccc3O)C2)cc1 (stereo unspecified) 5.85 µM
Clc1ccccc1-c1nc2ccccc2[nH]1 1.31 µM
CCOC(=O)c1sc2nc(-c3cccnc3)ccc2c1N 0.369 µM
Cc1ccc(NC(=O)Nc2ccc3c(c2)OCO3)nc1 2.33 µM
Cc1ccc(OCCSc2nc(N)cc(N)n2)cc1 4.65 µM
N/C(=N\OC(=O)Cc1ccccc1)c1ccccc1Cl 5.85 µM
COc1ccc(-c2nc(C#N)c(NCC3CCCO3)o2)cc1OC (stereo unspecified) 14.7 µM
CCCc1cc(C(=O)Nc2cccc(Cl)c2C)no1 6.56 µM
O=C(Nc1ccc(-c2nc3cc(Cl)ccc3o2)cc1)C1CCCO1 (stereo unspecified) 0.656 µM
O=S(=O)(Nc1cccc(-c2ccc(N3CCCCCC3)nn2)c1)c1ccc(F)cc1 13.1 µM
Cc1cc(N2CCN(C)CC2)nc2ccc(NC(=O)Nc3ccccc3)cc12 7.36 µM
COC(=O)/C(=C/c1cccc([N+](=O)[O-])c1)NC(=O)c1ccc(OC)cc1 5.21 µM
CC(=O)Nc1ccc2c(c1)ncn2-c1ccccc1 7.36 µM
O=C(Cc1ccccc1[N+](=O)[O-])NCc1ccc2c(c1)OCO2 10.4 µM
COc1ccc(/C(N)=N/OC(=O)c2ccco2)cc1OC 1.85 µM
COc1ccc2oc(-c3ccc(C)c(NC(=O)c4ccc5c(c4)OCCO5)c3)nc2c1 8.26 µM
CN(C)c1ccc(N=Nc2cccc(F)c2)cc1 2.07 µM
Cc1ccc(C(=O)Nc2cc3c(cc2Cl)OCCCO3)cc1 1.31 µM
O=C(NC(=S)Nc1ccc2c(c1)OCCO2)c1cccc(Br)c1 3.69 µM
O=C(/C=C/Nc1ccc(F)c(F)c1)c1ccc(Br)cc1 1.85 µM
Cc1cccnc1Nc1nc(-c2ccc(O)cc2)cs1 3.29 µM
O=C(NCc1ccccc1)c1cccc(COc2ccc3c(c2)CCC3)c1 0.585 µM
N#Cc1ccccc1OCc1nnc(-c2ccccc2Br)o1 1.31 µM
COc1ccccc1CC(=O)NCc1csc(-c2cccs2)n1 6.56 µM
COc1ccc(NC(=S)NC(=O)c2ccc(Br)o2)cc1 3.29 µM
CCOc1ccc(-c2cn3ccccc3n2)cc1[N+](=O)[O-] 2.93 µM
CN(C(=O)c1ccc2c(Cl)c3c(nc2c1)CCC3)c1ccccc1 14.7 µM
O=C(/C=C\c1ccco1)c1ccc(NC(=O)c2ccco2)cc1 13.1 µM
O=C(CSc1nnc(-c2ccccc2Cl)o1)N1CCOCC1 3.69 µM
Cc1ccc2c(c1)c1ncnc(N3CCC4(CC3)OCCO4)c1n2C 7.36 µM
O=C(NCCCN1CCOCC1)c1cc(-c2ccccc2)on1 18.5 µM
O=C(NC1CC(=O)c2sccc21)c1ccc(Cl)cc1Cl (stereo unspecified) 13.1 µM
CC(=O)N1c2ccccc2Oc2cc3ccccc3cc21 9.27 µM
COc1ccc(C(=O)Cc2ccc(F)cc2)c(OC)c1 13.1 µM
S=C(N=Nc1ccccc1)NNc1ccccc1 5.21 µM
Cc1cccc(OCCn2c(=O)sc3ccccc32)c1 5.21 µM
O=C(CNC(=O)c1ccc(F)cc1)c1ccc(Cl)cc1 3.69 µM
O=C(N/N=C/c1cccs1)c1c[nH]c2ccccc12 7.36 µM
O=C(NC12CC3CC(CC(C3)C1)C2)c1ccc(-c2cccc(Cl)c2)o1 1.47 µM
COc1ccc2nc(NC(=O)c3ccc(Br)s3)sc2c1 1.17 µM
O=C(Nc1ccc(Cl)cc1)c1ccc(-c2ccccn2)s1 0.736 µM
Cc1cccc(C(=O)OCC(=O)c2ccc3c(c2)OCO3)c1O 1.85 µM
Cc1[nH]c2ccccc2c1C(=O)CSC(=S)N1CCCCC1 3.29 µM
O=S(=O)(Cc1cc(-c2ccccc2Cl)no1)c1ccccc1 5.21 µM
Cc1ccc(NC(=O)c2ccc(=O)[nH]n2)cc1C 6.56 µM
CSc1ccccc1C(=O)Nc1ccc2c(c1)CCC2 7.36 µM
O=C(Cn1cnc2ccccc2c1=O)c1ccc2ccccc2c1 7.36 µM
O=S(=O)(Nc1ccc(-c2nc3cccnc3s2)cc1)c1ccccc1F 13.1 µM
C/C(CC(=O)NCc1ccccc1Cl)=N/NC(=O)c1ccccn1 8.26 µM
